Reference: PubChem BioAssay (NCATS)
Results filed as inconclusive are left out. Active and inactive are the calls of the source. Calls come from the whole dose curve; as a rule, active = well fitted curve in the direction sought with a large enough effect; inconclusive = small, poorly fitted or top-dose-only effect, or another doubt; inactive = no such curve, though single readings can be large; an effect the other way counts as inactive or inconclusive. Where a SMILES comes first, the peptide text is derived from it. The star is where a group is joined. Cbz = O=C(OCc1ccccc1)*; CH2F = FC*

Tests used:
[1] = P-glycoprotein substrates identified in KB-3-1 adenocarcinoma cell line, qHTS therapeutic library screen (AID 1346986); conditions: KB-3-1 parental cells viability, CellTiter-Glo, 72 h; series mostly up to 44.5 µM; note: nearly all actives have a fitted effect of over 60% in size
How it was run: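 KB-3-1 parental and colchicine-selected P-gp-overexpressing KB-8-5-11 cells (colchicine omitted during assay), 500 cells/well, dosed in dose-response for 72 h at 37 °C; CellTiter-Glo luminescence. Cytotoxic: curve class -1.1 to -2.4, max response >50%, AC50 < 10 uM.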

[2] = P-glycoprotein substrates identified in KB-8-5-11 adenocarcinoma cell line, qHTS therapeutic library screen (AID 1346987); conditions: KB-8-5-11 (P-gp overexpressing) viability, CellTiter-Glo, 72 h; series mostly up to 44.5 µM; note: nearly all actives have a fitted effect of over 65% in size; for activity change, negative = cytotoxicity: % is set by controls: 0 for no effect and ±100 for the full control effect
How it was run: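 Steps: plate 500 KB-8-5-11 cells/well in DMEM + 10% FCS (colchicine removed); pin compounds in dose-response; incubate 72 h, 37 degree C, 5% CO2; add CellTiter-Glo, 5 min; read luminescence.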

[3] = system: Zika virus NS2B-NS3 protease (linked construct); assay: Primary screen NINDS Rhodamine qHTS for Zika virus inhibitors (AID 1347160); conditions: purified NS2B-NS3 protease, Rhodamine110 substrate fluorescence; series mostly up to 33.1 µM; note: nearly all actives have a fitted effect of over 55% in size; for activity change, negative = inhibition: % is set by controls: 0 for no effect and ±100 for the full control effect
How it was run: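 In 10 mM Tris-HCl pH 8.0 containing 0.01% Tween 20, linked NS2B-NS3 protease (25 nM final) is exposed to test compounds for 15 min. Cleavage of 1.5 microM Rhodamine110 substrate is tracked by fluorescence over 15 min.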

Cc1c(-c2ccc3c(c2)OCO3)oc2ccc(C(O)C(C)O)cc12 (centres undefined)
inactive: Potency [1] | Potency [2] | Potency [3]

CC(C)(O)C1CC=C(C(=O)OC[C@H]2O[C@@H](Oc3cc(C(=O)O)cc(O)c3O)[C@H](O)[C@@H](O)[C@@H]2O)CC1 (some centres undefined)
inactive: Potency [1] | Potency [2] | Potency [3]

C=C1C(=O)OC2CC(COC(=O)C(C)C)=C(C(C)CCCOC(C)=O)[C@@H](OC(C)=O)C12 (some centres undefined)
inactive: Potency [1] | Potency [2] | Potency [3]

C[C@H]1CC[C@@]2(OC1)O[C@H]1CC3C4CC[C@H]5C[C@@H](O)CC[C@]5(C)C4CC(=O)[C@]3(C)[C@H]1[C@@H]2C (some centres undefined)
inactive: Potency [1] | Potency [2] | Potency [3]

CC(C)C1CCC(CO)=CC1/C=C(\CO)C(=O)OCC1(O)CCC(C(C)C)C2C=C(C(=O)O)COC(=O)C21 (centres undefined)
inactive: Potency [1] | Potency [2] | Potency [3]

NC1(c2ccc(NC(=O)c3ccnc(-c4cc(C(=O)O)ccn4)c3)cc2)CC1
inactive: Potency [1] | Potency [2] | Potency [3]

C/C=C(/C)C(=O)O[C@@H]1C[C@@H](OC(=O)/C(C)=C\C)[C@@]2(C)C3C(=O)C=C(C)C2C3C1(C)C
inactive: Potency [1] | Potency [2] | Potency [3]

CC1(CO)CCCC2(C)C3COC(=O)C3=CC(O)C12 (centres undefined)
inactive: Potency [1] | Potency [2] | Potency [3]

C=C(C)[C@@H]1CC[C@]2(CO)CC[C@]3(C)[C@H](CC[C@@H]4[C@@]5(C)CC[C@H](O)C(C)(C)[C@@H]5CC[C@]43C)[C@@H]12
inactive: Potency [1] | Potency [2] | Potency [3]

CC1(C)C2CC[C@]3(C)C(C(=O)C=C4[C@H]5C[C@@](C)(C(=O)O)CC[C@]5(C)CC[C@]43C)[C@@]2(C)CC[C@@H]1O (some centres undefined)
inactive: Potency [1] | Potency [2] | Potency [3]

CO[C@H]1c2cc(C(C)C)c(O)c(O)c2[C@@]23CCCC(C)(C)C2[C@@H]1OC3=O (some centres undefined)
inactive: Potency [1] | Potency [2] | Potency [3]

CC1(C)CC[C@]2(C(=O)O[C@@H]3O[C@H](CO)[C@@H](O)[C@H](O)[C@H]3O)CC[C@]3(C)C(=CCC4[C@@]5(C)C[C@@H](O)[C@H](O)[C@@](C)(CO)C5[C@H](O)C[C@]43C)C2[C@@H]1O (some centres undefined)
inactive: Potency [1] | Potency [2] | Potency [3]

COc1cccc(OC)c1-c1nc(C(=O)N[C@@H](CC(C)C)C(=O)O)cn1-c1ccnc2cc(Cl)ccc12
inactive: Potency [1] | Potency [2] | Potency [3]

CC[C@H](C)[C@H](NC(=O)[C@H](Cc1ccc(O)cc1)NC(=O)[C@@H](N)C(C)C)C(=O)N[C@@H](Cc1cnc[nH]1)C(=O)N1CCC[C@H]1C(=O)N[C@@H](Cc1ccccc1)C(=O)O
inactive: outcome [1] inactive [at 5.11 µM] | activity change, negative = cytotoxicity [2] 1.21% [at 5.11 µM] | activity change, negative = inhibition [3] 8.38% [at 4.91 µM]

C/C=C1/[C@H](O[C@@H]2O[C@H](CO)[C@@H](O)[C@H](O)[C@H]2O)OC=C(C(=O)OC)[C@H]1CC(=O)OCCc1ccc(OC(=O)C[C@@H]2C(C(=O)OC)=CO[C@@H](O[C@@H]3O[C@H](CO)[C@@H](O)[C@H](O)[C@H]3O)/C2=C/C)cc1
inactive: outcome [1] inactive [at 9.29 µM] | activity change, negative = cytotoxicity [2] 6.56% [at 9.29 µM] | Potency [3]

COc1ccc(OC)c(C2C(C#N)=C(N)Oc3n[nH]c(-c4ccc5ccccc5c4)c32)c1 (centres undefined)
inactive: Potency [1] | Potency [2] | Potency [3]

CC[C@@H](Nc1c(Nc2cccc(C(=O)N(C)C)c2O)c(=O)c1=O)c1ccc(C)o1
inactive: Potency [1] | Potency [2] | Potency [3]

C/C(=C\CCC1(C)C2CC3C(C2)C31C)C(=O)O (centres undefined)
inactive: Potency [1] | Potency [2] | Potency [3]

CC1=C2C(=O)C=C(CO)C2[C@H]2OC(=O)[C@H](C)[C@@H]2[C@@H](OC(=O)Cc2ccc(O)cc2)C1 (some centres undefined)
inactive: Potency [1] | Potency [2] | Potency [3]

C/C=C/C=C/C(O)=C1/C(=O)[C@]2(C)C(=O)[C@@](C)(O)[C@H]1[C@H]([C@@]1(C)OC(=O)C(C)=C1O)[C@H]2C(=O)CC/C=C/C
inactive: Potency [1] | Potency [2] | Potency [3]

COC(=O)CC[C@H](NC(=O)[C@H](CC(C)C)NC(=O)OCc1ccccc1)C(=O)N[C@@H](Cc1cnc[nH]1)C(=O)N[C@@H](CC(=O)OC)C(=O)CF (Cbz-LE(OMe)HD(OMe)-CH2F)
inactive: outcome [1] inactive [at 9.29 µM] | activity change, negative = cytotoxicity [2] 6.58% [at 9.29 µM] | Potency [3]

CC1(C)C=Cc2c(ccc3c2[N+]([O-])=C2C3(O)CC34NC(=O)C5(CCCN5C3=O)CC4C2(C)C)O1 (centres undefined)
inactive: Potency [1] | Potency [2] | Potency [3]

CCC/C=C/C=C/C1CC(O)C(O)C(=O)C1CO (centres undefined)
inactive: Potency [1] | Potency [2] | Potency [3]

CC1=C(CC/C(C)=C/C(=O)O)[C@@]2(C)CCCC(C)(C)C2CC1=O (some centres undefined)
inactive: Potency [1] | Potency [2] | Potency [3]

CC(=O)/C=C/C1(O)C(C)CC(O[C@@H]2O[C@H](CO)[C@@H](O)[C@H](O)[C@H]2O)CC1(C)C (some centres undefined)
inactive: Potency [1] | Potency [2] | Potency [3]

C=C1CC[C@H]2[C@@](C)(CCC(O)[C@@]2(C)CO)[C@@H]1/C=C/C(=C\C(=O)O)C(=O)O (some centres undefined)
inactive: Potency [1] | Potency [2] | Potency [3]

CC(=O)OC1CC2C(C)(C)C(=O)C=CC2(C)C2CC(=O)C3=C(CCC3C3=CC(O)OC3=O)C12C (centres undefined)
inactive: Potency [1] | Potency [2] | Potency [3]

O=C(/C=C/N1C[C@@H]2C[C@@H]1CN2c1ccccn1)c1ccccc1O
inactive: Potency [1] | Potency [2] | Potency [3]
